Assay results taken from PubChem BioAssay AID588856 (National Center for Advancing Translational Sciences (NCATS), 2011).
Where “and” joins values, the source holds several entries; their conditions need not be identical. Equal values may be shown once. Out of some 410,000 compounds screened, about 3,100 (0.76%) were called active. Entries that show only a call come without a potency. The call rests on the fitted dose curve; in most records, active means well fitted cell-killing curve with a large enough effect; inactive means no such curve, though single readings can be large or run the other way. The sample as a whole holds a higher share of actives than the screen did. Where a structure was tested more than once in an assay, its records may differ in their call.

Test: qHTS for Inhibitors of TGF-b: Cytotox Counterscreen
Details: HepG2 CAGA-GFP viability, ATP luminescence, 18 h; series mostly up to 46.1 µM
In short: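 CellTiter-Glo luminescence gave cytotoxicity after 18 hours at 37 degrees C. The cells were HepG2 CAGA-GFP in 1% FBS DMEM, stimulated with 500 pg/mL TGF-beta after compound addition. %Activity was normalised to no-cell wells (complete cell-killing) and DMSO (no toxicity), and curves were fitted and classified.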
Potency means the concentration at half of the fitted maximal effect.

SMILES | Potency
CCCCCCCCCCOC(=O)Cn1c(COc2cccc(OC)c2)[n+](C)c2ccccc21 | 20 µM (active)
CCCOc1ccc(N2CC(C(=O)Nc3ccccn3)CC2=O)cc1 (configuration not stated) | inactive
O=C(CCS(=O)(=O)c1ccccc1)N(Cc1cccnc1)c1nc2c(F)cccc2s1 | 7.94 µM (active)
N#Cc1cc2[nH]c(=O)c(=O)[nH]c2cc1[N+](=O)[O-] | inactive
COc1ccc(-c2nc3ccc(C(=O)NCc4ccc(C)cc4)cc3nc2-c2ccc(OC)cc2)cc1 | inactive
COC(=O)Nc1ncc(CN2C(=O)c3ccccc3C2=O)s1 | inactive
COc1ccc(/C=C/c2ccnc3ccccc23)cc1OC | inactive
CCN(CC)c1ccc(NC(=O)CN2CCN(CC(=O)Nc3ccc(Cl)cc3)CC2)cc1 | inactive
Cc1nn(Cc2ccc(F)cc2)c(C)c1NC(=O)c1cc(CC(C)C)on1 | inactive
CCOC(=O)c1ccc(NC(=O)c2nc(SCc3ccc(F)cc3)ncc2Cl)cc1 | inactive
CC(C)(C)c1ccc(C(=O)C[N+]2(C)CCCc3ccccc32)cc1 (configuration not stated) | inactive
CC(C)c1ccc(NC(=O)Cn2nnc(C(=O)NCCc3ccccc3)c2N)cc1 | inactive
O=C1C2C(c3ccccc3)CC=CC2C(c2ccoc2)N1Cc1ccccc1 (configuration not stated) | inactive
CCCCc1nn2c(=O)cc(COC(=O)c3cccc(NC(=O)COc4ccccc4)c3)nc2s1 | inactive
COc1ccc(-n2c(=O)c3c(c4cc(OC)ccc4n3C)n(Cc3cccc(C)c3)c2=O)cc1 | inactive
COc1cc(OC)c(/C=C/c2ccnc3ccccc23)c(OC)c1 | inactive
Cc1ccc(N(Cc2cc(=O)[nH]c3ccccc23)C(=O)CCl)cc1 | 17.8 µM (active)
Cc1ccc(NC(=O)c2nc(S(=O)(=O)Cc3cccc(C)c3)ncc2Cl)cc1 | 7.08 µM (active)
COc1ccc(CC(=O)Nc2ccc(-c3nc4ccccc4s3)c(C)c2)cc1 | inactive
O=C(NC1(C(F)(F)F)N=C(c2ccccc2)N(C2CCCCC2)C1=O)c1ccccc1F (configuration not stated) | inactive
COc1ccc(CN(C(=O)CSc2nnc(-c3ccc(OC)c(OC)c3)o2)c2ccc(F)cc2)cc1 | inactive
CCOc1ccccc1NC(=O)c1ccc2c(c1)CCN2S(=O)(=O)c1ccc(C)cc1 | inactive
COc1ccc(CNC(=O)c2ccc3c(O)c(S(=O)(=O)c4ccccc4)c(=O)[nH]c3c2)cc1 | inactive
COc1ccc(CNC(=O)c2cc3c(=O)[nH]c4ccc(C)cc4c3s2)c(OC)c1 | inactive
O=C1C[C@H]2C=CCc3cccc(c32)CN1Cc1ccccc1 | inactive

SMILES | Potency
COc1cc(OC)c(C2C=C(C(=O)O)Nc3ncnn32)cc1OC (configuration not stated) | inactive
c1ccc2cc3c(NCCN4CCOCC4)ccnc3cc2c1 | 3.55 µM (active)
COC(=O)c1cc(C)sc1NC(=O)CC1Nc2ccccc2NC1=O (configuration not stated) | inactive
O=C(Nc1ccc2c(c1)OCCO2)C(c1ccc(F)cc1)N1CCCCC1 (configuration not stated) | inactive
Cc1nn(C)c2c1c(C(F)(F)F)cc(=O)n2C(C)C(=O)NCc1ccc(Cl)cc1 (configuration not stated) | inactive
CCCN(CCC)CCNC(=O)Cn1cnc2sc(C)c(S(=O)(=O)N3CCC(C)CC3)c2c1=O | inactive
CCN(CC)S(=O)(=O)c1ccc(C)c(NC(=O)COc2ccc(Br)cc2Cl)c1 | inactive
O=C(C1COc2ccccc2O1)N(Cc1cccnc1)c1nc2c(F)cc(F)cc2s1 (configuration not stated) | inactive
CN1c2ccc(C=O)c3c(C=O)ccc(c23)N(C)C1(C)C | 11.2 µM (active)
O=C(NCCc1ccc(Cl)cc1)c1ccc2c(c1)N(Cc1ccc(F)cc1)C(=O)CS2 | inactive
Cn1c(SCC(=O)Nc2cccc(NC(=O)c3cccs3)c2)nnc1-c1ccncc1 | inactive
CCC(C)Nc1oc(-c2ccc(COc3ccc(Cl)cc3)o2)nc1C#N (configuration not stated) | inactive
CC(C)c1nnc(NC(=O)COC(=O)/C=C/c2ccc([N+](=O)[O-])cc2)s1 | inactive
CCN(CC)CCOc1ccc2c(c1)C(=NNC(=O)c1ccccn1)c1cc(OCCN(CC)CC)ccc1-2 | 15.8 µM (active)
CN(C)c1ccc(/C=C2\C=Cc3ccccc32)cc1Br | inactive
O=C(/C=C/c1ccccc1)Nc1cc(-c2nc3cc(Cl)ccc3o2)ccc1Cl | inactive
Cc1nnc(N2CCC(C(=O)Nc3ccc(F)cc3)CC2)c2nn(-c3ccc(Cl)cc3)c(C)c12 | 11.2 µM (active)
Cc1nc2nc(SCC(=O)NC3CCC(C)CC3)nn2c(C)c1Cc1ccccc1Cl (configuration not stated) | inactive
COc1ccc(-n2nnc(-c3nsc(NC(=O)c4ccc(C)c(C)c4)n3)c2C)cc1Cl | inactive
O=C1C[C@@H](c2ccc3ccccc3c2)N1S(=O)(=O)c1ccccc1[N+](=O)[O-] | inactive
CCCn1c(=N)n(CC(O)COc2ccccc2OC)c2ccccc21 (configuration not stated) | inactive
Cc1cccc(NC(=O)Nc2ccc3c(c2)OCO3)n1 | 22.4 µM (active)
COc1ccc(CCNC(=O)c2cnc3sc(N4CCCCCC4)nn3c2=O)cc1OC | inactive
Fc1ccc(-c2nc(Nc3cccc(Cl)c3)nc3c2COc2ccccc2-3)cc1 | inactive
CCC1CCCCN1CCCNC(=O)c1cc2c(Cl)nc3ccccc3c2s1 (configuration not stated) | inactive and 12.6 µM (active)

SMILES | Potency
Cc1ccc(OS(=O)Nc2cccc3nccnc23)cc1 (configuration not stated) | 15.8 µM (active)
O=C(c1ccc(CN2CCOCC2)cc1)N1CCN(c2ccccc2F)CC1 | 3.16 µM (active)
O=C(c1ccco1)N(Cc1cccs1)c1ccc(O)cc1 | inactive
CCOc1ccc(N(CC)C(=O)C2CCN(S(=O)(=O)c3cccc4nonc34)CC2)cc1 | inactive
O=C(CSc1nc(Nc2ccc(F)c(F)c2)c2ccccc2n1)c1ccc(Cl)cc1 | inactive
CCN(CC)/[N+]([O-])=N/Oc1cc(O/[N+]([O-])=N/N2CCCC2CO)c([N+](=O)[O-])cc1[N+](=O)[O-] (configuration not stated) | inactive
Cc1csc(NCC(=O)c2c[nH]c3ccccc23)n1 | inactive
O=C1CN(Cc2ccccc2)S(=O)(=O)c2ccccc21 | inactive
Cc1ccc(-c2nn(CCC(=O)Nc3ccc(Cl)c(Cl)c3)c(=O)c3ccccc23)cc1 | inactive
C(=Nc1ccc(/C=C/c2ccnc3ccccc23)cc1)c1cc2c3c(c1)CCCN3CCC2 | inactive
Brc1nc2ncnc(NCc3ccco3)c2[nH]1 | inactive
O=C(Cn1nc(Cc2cccnc2)c2ccccc2c1=O)N1CCN(c2ccccc2F)CC1 | inactive
O=C(CSc1cccc2cccnc12)N/N=C/c1cccnc1 | 7.08 µM (active)
Cc1ccccc1CN1CCC(C(=O)Nc2ccc(Oc3cccnc3)cc2)CC1 | inactive
Cc1cc(C)c(NC(=O)CN2C(=O)c3cccnc3Oc3ccc(Cl)cc32)c(C)c1 | inactive
CCCOc1cccc(C(=O)Nc2cccc(NC(=O)c3ccc(C(C)(C)C)cc3)c2)c1 | inactive
COc1ccccc1CNC(=O)CS(=O)(=O)c1cccc2nsnc12 | inactive
Cc1ccc(CS(=O)(=O)c2ncc(Cl)c(C(=O)Nc3nnc(C)s3)n2)cc1 | 15.8 µM (active)
Cc1onc(C(=O)Nc2ccc3c(c2)OCO3)c1[N+](=O)[O-] | inactive
COc1cccc(CC2(CO)CCN(Cc3cnc(-c4cccc(C)c4)nc3)CC2)c1 | inactive
NCCCNC(=S)NCCCN(Cc1ccc(Cl)cc1)c1ccc(Br)cn1 | inactive and 17.8 µM (active)
O=C(NCc1ccccn1)[C@]1(C(F)(F)F)C[C@H](CCc2ccccc2)CCCO1 | inactive
Cc1ccc(S(=O)(=O)Oc2ccc(/C=N/NC(=O)c3c(Cl)cnn3C)cc2)cc1 | inactive
CN1c2ccc(Cl)cc2-c2nc(SCC(=O)Nc3cc(F)ccc3F)ncc2S1(=O)=O | inactive
CC(C)OCCCn1c(SCC(=O)c2ccccc2)nc2c(sc3ccccc32)c1=O | inactive

SMILES | Potency
Fc1ccc(Nc2nc(SCc3ccccc3Cl)nc3ccccc23)cc1 | 17.8 µM (active)
O=C1c2ccccc2C(=O)N1c1ccc(S(=O)(=O)N2CCOCC2)c2ccccc12 | inactive
CCCCC(CCCC)c1ccc(C=Nc2ccc(/C=C/c3ccnc4ccccc34)cc2)cc1 | inactive
OC(c1ccc(Cl)cc1)c1ncc(-c2ccc(Cl)cc2)[nH]1 (configuration not stated) | 11.2 µM (active)
COc1cccc(CNCCSc2nnnn2C)c1OCc1ccccc1Cl | inactive
N#Cc1ccc[n+](CC(=O)c2ccc(O)c(O)c2)c1 | inactive
COc1cc2nc(C#Cc3nc4cc(OC)c(OC)cc4[nH]3)[nH]c2cc1OC | inactive
Cc1c(C)n(Cc2ccc(Cl)cc2)c2ccc(C(=O)N3CCN(c4ccccc4F)CC3)cc12 | inactive
CCOc1ccc(NC(=O)CN(Cc2ccccc2)S(=O)(=O)c2ccc(Cl)cc2)cc1 | inactive
COc1ccc(C(=O)NC(Cc2ccc(OC(=O)c3ccc(OC)cc3)cc2)C(=O)O)cc1 (configuration not stated) | inactive
c1ccc2c(CCN3CCNC[C@H]3Cc3cccc4ccccc34)cccc2c1 | 12.6 µM (active)
Cc1ccc(C(=O)Nc2ccc(C(=O)O)cc2)cc1S(=O)(=O)Nc1ccccc1 | inactive
O=C1Nc2cc(C(=O)N3CCC(N4CCCCC4)CC3)ccc2S/C1=C\c1ccccc1 | inactive
Cc1ccc(C=O)cc1Cl | inactive
COc1ccc(Cn2c(=O)sc3ccccc32)cc1OC | inactive
COc1ccc(-c2nc(=N)sn2-c2ccccc2)cc1 | inactive
CSc1nc(-c2ccccc2)nc(C(Cl)Cl)n1 | 5.01 µM (active)
CCn1c(C)c(C)c2cc(C(=O)N3CCN(c4cccc(C)c4C)CC3)ccc21 | inactive and 17.8 µM (active)
Cc1c(Cl)cccc1NC(=O)Cn1cc(C(=O)c2cccs2)c2ccccc21 | inactive
CCOc1ccc(-c2nonc2NC(=O)c2oc3ccc(C)cc3c2C)cc1OCC | inactive
Cc1cccc(N2CCN(C(=O)c3cc4c(=O)[nH]c5ccccc5c4n3C)CC2)c1C | inactive
CSc1ccc(CCNC(=O)c2cc(C)nc3c2c(C)nn3-c2cccc(F)c2)cc1 | inactive
